From PubChem BioAssay (EPA / NIEHS)
“And” between values parts separate entries of the source, which are not always exact repeats. Equal entries are not always repeated. Records with an inconclusive call do not appear. The source holds several records for some structures; these can differ, active in one and inactive in another. The source made the active and inactive calls. Rule for the calls, unless noted: active = hit-call score of the fitted dose curve at least 0.9, where 1 is the maximum; inconclusive = response in the unintended direction; inactive = score below 0.9.

Assays:
[1] = BSK_3C_VCAM1: BioMAP Diversity Plus: 3C Assay for Vascular cell adhesion molecule 1 (VCAM1) Biomarker Activity (AID 2282999; active = hit-call score of the fitted dose curve at least 0.9, where 1 is the maximum; inactive = score below 0.9); conditions: BioMAP 3C HUVEC, VCAM1 ELISA, cytokine-stimulated; actives raise or lower the signal
Summary of the method: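 Vascular primary endothelium (human umbilical vein) was exposed to chemicals and assayed 24 h later. VCAM-1 levels came from ELISA, with DMSO serving as baseline for bidirectional fitting.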

[2] = BSK_4H_Eotaxin3: BioMAP Diversity Plus: 4H Assay for Eotaxin 3 Biomarker Activity (AID 2283000; active = hit-call score of the fitted dose curve at least 0.9, where 1 is the maximum; inactive = score below 0.9); conditions: primary human endothelial cells (HUVEC); actives raise or lower the signal
Summary of the method: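 Endothelial primary cells (human umbilical vein) exposed to compound for 24 h. ELISA detection of Eotaxin-3.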

[3] = target: human Peroxisome Proliferator-activated Receptor alpha (PPARa), PPARA (gene 5465) (UniProt Q07869); assay: ATG_PPARa_TRANS: Attagene TRANS-FACTORIAL HepG2 Assay for human Peroxisome Proliferator-activated Receptor alpha (PPARa) (AID 2283001)
Summary of the method: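 Cells (HepG2) are transfected with multiple reporter transcription units, exposed to chemical for 24 h, then total RNA is reverse-transcribed and amplified. Labelled products are quantified by capillary electrophoresis; induction is referenced to DMSO.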

[4] = read-out: Intercellular Adhesion Molecule 1 (ICAM1), ICAM1 (gene 3383); assay: BSK_3C_ICAM1: BioMAP Diversity Plus: 3C Assay for Intercellular Adhesion Molecule 1 (ICAM1) Biomarker Activity (AID 2283003; active = hit-call score of the fitted dose curve at least 0.9, where 1 is the maximum; inactive = score below 0.9); conditions: primary human endothelial cells (HUVEC); actives raise or lower the signal
Summary of the method: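 ELISA readout of ICAM1 in human umbilical vein endothelial cells in the 3C system, taken 24 h post-dose. Gain or loss of signal versus DMSO was fitted in both directions, with SRB total-protein staining run in parallel.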

[5] = target: Retinoic acid receptor alpha (Homo sapiens) (UniProt P10276); assay: ATG_RARa_TRANS: Attagene TRANS-FACTORIAL HepG2 Assay for human Retinoic Acid Receptor alpha (RARa) (AID 2283005);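 for AC50: potency for increased reporter signal meaning RARa activation over DMSO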
Summary of the method: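 HepG2 cells transiently transfected with multiple reporter units expressing chimeric RARα-GAL4 fusion, with GAL4-UAS-driven reporters. After 24 h compound exposure, reporter mRNA induction quantified by RT-PCR and capillary electrophoresis with fluorescent labeling; gain-of-signal fitted relative to DMSO control.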

[6] = BSK_3C_Proliferation: Cell Proliferation Assessment in the BioMAP Diversity Plus: 3C Assay (AID 2283006; active = hit-call score of the fitted dose curve at least 0.9, where 1 is the maximum; inactive = score below 0.9;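 for AC50: potency may reflect either rise or fall in cell number versus DMSO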); conditions: primary human endothelial cells (HUVEC)
Summary of the method: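 Proliferation as total protein: sulforhodamine B (0.1%) stain of TCA-fixed subconfluent human umbilical vein endothelial cells, absorbance 560 nm, 48 h after dosing. Activity fitted in both directions against DMSO baseline.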

[7] = target: Peroxisome proliferator-activated receptor gamma (Homo sapiens) (UniProt P37231); assay: ATG_PPARg_TRANS: Attagene TRANS-FACTORIAL HepG2 Assay for human Peroxisome Proliferator-activated Receptor-gamma (PPARg) (AID 2283007)
Summary of the method: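 Gain-of-signal endpoint relative to DMSO, derived from reporter mRNA levels quantified by RT-PCR and capillary electrophoresis. Cells were HepG2 transiently expressing a chimeric NR-Gal4 construct with GAL4-UAS reporters, exposed to chemicals for 24 h.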

[8] = target: Nuclear receptor subfamily 1 group I member 2 (Homo sapiens) (UniProt O75469); assay: ATG_PXR_TRANS: Attagene TRANS-FACTORIAL HepG2 Assay for human Pregnane X Receptor (PXR) (AID 2283008)
Summary of the method: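 HepG2 transfected (FuGene 6) with GAL4-UAS reporter units + PXR-Gal4 chimera; dosed 24 h. Total RNA → oligo(dT) RT → PCR → 6-FAM primer extension → HpaI cut → CE. Gain-of-signal vs DMSO.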

[9] = target: human Retinoic Acid Receptor gamma (RARg), RARG (gene 5916) (UniProt P13631); assay: ATG_RARg_TRANS: Attagene TRANS-FACTORIAL HepG2 Assay for human Retinoic Acid Receptor gamma (RARg) (AID 2283009)
Summary of the method: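 Transactivation of exogenous RARg-Gal4 fusion measured as reporter transcript induction after 24 h in transfected HepG2 cells. RNA reverse-transcribed, amplified, fluorescently labeled and resolved by capillary electrophoresis; increase relative to DMSO.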

Measured: AC50

Chain of Retinoic acid receptor alpha (Homo sapiens) (P10276 whole entry, looked up, the tested form may be a part): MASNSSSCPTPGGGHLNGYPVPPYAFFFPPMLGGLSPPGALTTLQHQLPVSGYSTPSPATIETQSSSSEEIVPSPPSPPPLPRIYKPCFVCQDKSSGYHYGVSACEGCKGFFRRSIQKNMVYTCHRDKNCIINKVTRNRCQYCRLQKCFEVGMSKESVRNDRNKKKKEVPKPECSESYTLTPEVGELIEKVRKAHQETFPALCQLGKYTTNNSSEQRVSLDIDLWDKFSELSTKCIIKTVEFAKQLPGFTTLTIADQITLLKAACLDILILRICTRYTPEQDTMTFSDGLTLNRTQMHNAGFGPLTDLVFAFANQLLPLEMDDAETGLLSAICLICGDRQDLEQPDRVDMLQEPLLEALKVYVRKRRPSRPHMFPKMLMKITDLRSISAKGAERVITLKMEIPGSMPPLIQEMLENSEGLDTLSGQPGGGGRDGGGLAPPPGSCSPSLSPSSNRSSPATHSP
Chain of human Peroxisome Proliferator-activated Receptor alpha (PPARa), PPARA (gene 5465) (Q07869 whole entry, looked up): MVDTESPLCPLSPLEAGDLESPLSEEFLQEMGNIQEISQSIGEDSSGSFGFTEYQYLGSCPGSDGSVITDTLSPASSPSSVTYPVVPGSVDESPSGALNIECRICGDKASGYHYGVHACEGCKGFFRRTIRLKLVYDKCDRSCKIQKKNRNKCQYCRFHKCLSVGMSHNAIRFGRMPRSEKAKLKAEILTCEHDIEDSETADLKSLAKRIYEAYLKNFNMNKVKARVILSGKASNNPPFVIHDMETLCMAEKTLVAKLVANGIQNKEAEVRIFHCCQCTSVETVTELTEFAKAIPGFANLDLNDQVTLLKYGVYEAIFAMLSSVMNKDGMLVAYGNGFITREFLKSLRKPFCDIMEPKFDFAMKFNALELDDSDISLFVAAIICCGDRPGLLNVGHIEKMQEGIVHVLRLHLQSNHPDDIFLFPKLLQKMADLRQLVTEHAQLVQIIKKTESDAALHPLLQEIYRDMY
Chain of Peroxisome proliferator-activated receptor gamma (Homo sapiens) (P37231 whole entry, looked up, the tested form may be a part): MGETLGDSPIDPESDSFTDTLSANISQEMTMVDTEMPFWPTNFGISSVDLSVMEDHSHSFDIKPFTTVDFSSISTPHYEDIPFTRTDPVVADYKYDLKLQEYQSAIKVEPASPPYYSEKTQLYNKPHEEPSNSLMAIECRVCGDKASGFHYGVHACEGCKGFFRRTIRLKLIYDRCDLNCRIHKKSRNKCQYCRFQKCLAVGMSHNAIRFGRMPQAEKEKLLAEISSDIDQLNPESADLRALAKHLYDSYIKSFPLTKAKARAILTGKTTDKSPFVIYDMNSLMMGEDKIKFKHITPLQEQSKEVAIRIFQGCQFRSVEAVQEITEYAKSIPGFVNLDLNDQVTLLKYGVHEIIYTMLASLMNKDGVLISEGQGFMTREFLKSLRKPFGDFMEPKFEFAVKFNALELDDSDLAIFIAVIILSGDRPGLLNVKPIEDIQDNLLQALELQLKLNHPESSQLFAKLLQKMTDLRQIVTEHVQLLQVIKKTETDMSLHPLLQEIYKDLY
Chain of Nuclear receptor subfamily 1 group I member 2 (Homo sapiens) (O75469 whole entry, looked up, the tested form may be a part): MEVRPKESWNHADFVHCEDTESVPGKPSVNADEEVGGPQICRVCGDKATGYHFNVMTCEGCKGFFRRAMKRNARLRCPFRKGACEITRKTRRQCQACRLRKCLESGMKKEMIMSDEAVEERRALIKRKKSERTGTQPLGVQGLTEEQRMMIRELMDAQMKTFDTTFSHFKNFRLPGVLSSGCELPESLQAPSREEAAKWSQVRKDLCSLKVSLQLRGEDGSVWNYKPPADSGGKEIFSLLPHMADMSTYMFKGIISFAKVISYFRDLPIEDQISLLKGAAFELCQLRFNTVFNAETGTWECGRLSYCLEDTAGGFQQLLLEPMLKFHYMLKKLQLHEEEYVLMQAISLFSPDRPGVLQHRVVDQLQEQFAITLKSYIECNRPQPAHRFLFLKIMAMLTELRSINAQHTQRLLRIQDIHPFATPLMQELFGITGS
Chain of human Retinoic Acid Receptor gamma (RARg), RARG (gene 5916) (P13631 whole entry, looked up, the tested form may be a part): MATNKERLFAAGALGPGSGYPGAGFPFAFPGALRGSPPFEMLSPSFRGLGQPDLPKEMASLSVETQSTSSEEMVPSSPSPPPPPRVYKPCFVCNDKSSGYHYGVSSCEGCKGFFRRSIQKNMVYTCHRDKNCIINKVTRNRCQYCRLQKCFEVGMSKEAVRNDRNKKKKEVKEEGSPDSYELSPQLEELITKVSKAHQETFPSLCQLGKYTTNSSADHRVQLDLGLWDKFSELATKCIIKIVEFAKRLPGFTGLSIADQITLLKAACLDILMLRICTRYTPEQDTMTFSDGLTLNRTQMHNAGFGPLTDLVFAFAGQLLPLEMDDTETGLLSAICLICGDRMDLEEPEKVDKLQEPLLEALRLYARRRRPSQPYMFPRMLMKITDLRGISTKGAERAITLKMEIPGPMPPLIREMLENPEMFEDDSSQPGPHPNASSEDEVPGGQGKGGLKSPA

N#CSCSC#N
active: [1] 8.79 µM | [2] 6.94 µM | [4] 8.09 µM | [6] 2.07 µM
inactive: all other assays above

CC[C@H](C)[C@H]1O[C@]2(C=C[C@@H]1C)C[C@@H]1C[C@@H](C/C=C(\C)[C@@H](O[C@H]3C[C@H](OC)[C@@H](O[C@H]4C[C@H](OC)[C@@H](NC)[C@H](C)O4)[C@H](C)O3)[C@@H](C)/C=C/C=C3\CO[C@@H]4[C@H](O)C(C)=C[C@@H](C(=O)O1)[C@]34O)O2
active: [1] 6.56 µM | [2] 5.75 µM | [4] 9.48 µM | [6] 1.68 µM
inactive: [3] | [7]

CCCOCC(=Nc1ccc(Cl)cc1C(F)(F)F)n1ccnc1
active: [1] 33.6 µM | [2] 34.4 µM | [4] 29.7 µM | [5] 1.1 µM | [6] 33.4 µM | [7] 1.36 µM
inactive: [3] | [8] | [9]

Cc1cc(C2CC2)nc(Nc2ccccc2)n1
active: [2] 9.49 µM | [6] 15.8 µM | [7] 50 µM
inactive: all other assays above

C#CCC1=C(C)C(OC(=O)C2C(C=C(C)C)C2(C)C)CC1=O (stereo not drawn)
active: [6] 28.8 µM | [7] 28 µM | [8] 3.12 µM
inactive: all other assays above

CON=C(C(=O)OC)c1ccccc1CON=C(C)c1cccc(C(F)(F)F)c1
active: [2] 2.78 µM | [6] 1.58 µM | [7] 50 µM
inactive: all other assays above

CCOP(=S)(OCC)SCCSCC
not listed: [9]
inactive: all other assays above

CN(C)C(=O)Nc1cccc(C(F)(F)F)c1
not listed: [9]
inactive: all other assays above

CCNc1nc(Cl)nc(NC(C)(C)C#N)n1
not listed: [5] | [8] | [9]
inactive: all other assays above

CNC(=O)ON=C(SC)C(=O)N(C)C
not listed: [5] | [8] | [9]
inactive: all other assays above

Nc1nc(N)nc(NC2CC2)n1
not listed: [7]
inactive: all other assays above

CNC(=O)Oc1cccc2c1OC(C)(C)O2
active: [1] 28.5 µM | [2] 20 µM
not listed: [5] | [9]
inactive: all other assays above

CC(Oc1cccc(Cl)c1)C(=O)O (stereo not drawn)
inactive: all assays above

O=[N+]([O-])c1cc(C(F)(F)F)c(Cl)c([N+](=O)[O-])c1Nc1ncc(C(F)(F)F)cc1Cl
inactive: [3] | [5] | [7] | [8] | [9]
active: [1] 1.46 µM and 2.82 µM | [2] 1.39 µM and 3.07 µM | [4] 3.09 µM and 3.8 µM | [6] 589 nM and 1.47 µM | [7] 0.651 µM | [8] 2.86 µM

C[Si](Cn1cncn1)(c1ccc(F)cc1)c1ccc(F)cc1
active: [7] 48.5 µM
not listed: [5] | [9]
inactive: all other assays above

CC(=NC#N)N(C)Cc1ccc(Cl)nc1
inactive: all assays above

CCCSP(=O)(OCC)Oc1ccc(Br)cc1Cl (stereo not drawn)
active: [6] 27.4 µM
inactive: all other assays above

CCCCOC(=O)c1ccccc1C(=O)O
not listed: [5] | [8] | [9]
inactive: all other assays above

CC(C)=CC1C(C(=O)OCN2C(=O)C3=C(CCCC3)C2=O)C1(C)C (stereo not drawn)
inactive: [2] | [3] | [4]
active: [1] 14.4 µM | [6] 15.6 µM | [7] 50 µM | [8] 40.2 µM

CCOP(=S)(OCC)Oc1ccc2c(C)c(Cl)c(=O)oc2c1
active: [5] 2.3 µM | [6] 9.56 µM | [8] 3.94 µM
inactive: all other assays above

CCCCN(CC)c1c([N+](=O)[O-])cc(C(F)(F)F)cc1[N+](=O)[O-]
active: [6] 31.6 µM | [8] 14.4 µM
inactive: all other assays above

CNC(=O)ON=C(C)SC
not listed: [5] | [9]
inactive: all other assays above

COc1cc(OC)nc(Sc2cccc(Cl)c2C(=O)O)n1
not listed: [5] | [8] | [9]
inactive: all other assays above

CSc1nc(NC(C)C)nc(NC(C)C)n1
active: [7] 47.6 µM | [8] 18.4 µM
inactive: all other assays above

COP(=O)(OC)C(O)C(Cl)(Cl)Cl (stereo not drawn)
active: [5] 78.9 µM | [7] 72.2 µM
inactive: all other assays above

C=C(C)[C@H]1Cc2c(ccc3c2O[C@@H]2COc4cc(OC)c(OC)cc4[C@@H]2C3=O)O1
active: [1] 20 µM | [2] 20 µM | [6] 1.36 µM
inactive: all other assays above

CN(C)NC(=O)CCC(=O)O
not listed: [8] | [9]
inactive: all other assays above

CC(C)N(C(=O)SCC(Cl)=C(Cl)Cl)C(C)C
active: [1] 35.5 µM | [2] 32 µM | [4] 30.9 µM | [6] 34.7 µM
not listed: [7]
inactive: all other assays above

CC(C1CC1)C(O)(Cn1cncn1)c1ccc(Cl)cc1 (stereo not drawn)
inactive: all assays above

CC1=NNC(=O)N(/N=C/c2cccnc2)C1
inactive: all assays above

CCOC(=O)COc1cc(-c2nn(C)c(OC(F)F)c2Cl)c(F)cc1Cl
active: [6] 15.5 µM | [8] 29.6 µM
inactive: all other assays above

O=C(O)c1cc(Oc2ccc(C(F)(F)F)cc2Cl)ccc1[N+](=O)[O-]
active: [5] 2.9 µM | [7] 37.1 µM
inactive: all other assays above

Cc1nn(-c2cc(NS(C)(=O)=O)c(Cl)cc2Cl)c(=O)n1C(F)F
active: [7] 28 µM | [8] 28.9 µM
not listed: [5] | [9]
inactive: all other assays above
